Measured values: PubChem BioAssay (NCI)
This is part of a sample that, as a whole, favours compounds with a hit. Of some 79,000 tested, about 15% had one in any assay. Values without a mark were called inactive. The source made the active and inactive calls. No stated cut-off is given here; in the data, active means growth inhibition above about 70%; inactive means the rest.

Experiments:
[1] = NCI Yeast Anticancer Drug Screen. Data for the rad50 strain (AID 155);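 further: 0% = growth of vehicle-only cultures of the same strain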; conditions: S. cerevisiae rad50 strain growth inhibition, stronger effect = higher value
Summary of the method: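 Inhibition values express reduced yeast growth in compound-treated cultures relative to vehicle-treated controls.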

[2] = NCI Yeast Anticancer Drug Screen. Data for the mec2-1 strain (AID 157); conditions: S. cerevisiae mec2-1 strain, stronger effect = higher value
Summary of the method: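 Strain: mec2-1 (DNA repair/cell cycle alteration). Compound exposure, then growth measured; inhibition expressed relative to vehicle.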

[3] = NCI Yeast Anticancer Drug Screen. Data for the sgs1 mgt1 strain (AID 161);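 further: 0% = growth of cultures given vehicle only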; conditions: S. cerevisiae sgs1 mgt1 strain, stronger effect = higher value
Summary of the method: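 Mutant yeast exposed to compound; growth scored against vehicle-only wells.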

[4] = NCI Yeast Anticancer Drug Screen. Data for the cln2 rad14 strain (AID 165);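 further: 0% = growth equal to vehicle treated cultures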; conditions: S. cerevisiae cln2 rad14 strain, stronger effect = higher value
Summary of the method: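 Compounds are applied to the cln2 rad14 yeast strain, and growth is then compared with that of vehicle-treated cultures to give inhibition.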

[5] = NCI Yeast Anticancer Drug Screen. Data for the bub3 strain (AID 167); conditions: S. cerevisiae bub3 mutant strain, stronger effect = higher value
Summary of the method: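 Steps: expose the mutant yeast strain to compound; grow alongside vehicle-treated cultures; measure growth; express inhibition against the vehicle cultures.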

[6] = NCI Yeast Anticancer Drug Screen. Data for the mlh1 rad18 strain (AID 175); conditions: S. cerevisiae mlh1 rad18 strain growth inhibition, stronger effect = higher value
Summary of the method: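 Read-out is yeast growth inhibition, calculated against vehicle-only controls. The compound was applied to a strain engineered with DNA damage repair alterations.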

[7] = at 5.0 µM (retest, dose inferred, filed as 0.5)
[8] = at 50.0 µM (retest, dose inferred, filed as 5.0)

Compound | growth inhibition [1, 7] | growth inhibition [1, 8] | growth inhibition ([1]; at 50.0 µM) | growth inhibition [2, 7] | growth inhibition [2, 8] | growth inhibition ([2]; at 50.0 µM) | growth inhibition [3, 7] | growth inhibition [3, 8] | growth inhibition ([3]; at 50.0 µM) | growth inhibition [4, 7] | growth inhibition [4, 8] | growth inhibition ([4]; at 50.0 µM) | growth inhibition [5, 7] | growth inhibition [5, 8] | growth inhibition ([5]; at 50.0 µM) | growth inhibition [6, 7] | growth inhibition [6, 8] | growth inhibition ([6]; at 50.0 µM)
O=S(=O)(OCC#CCOS(=O)(=O)c1ccc(Cl)c(Cl)c1)c1ccc(Cl)c(Cl)c1 | -1% | 32% | 28.8% | -1% | 41% | 44% | -6% | 63% | 54.7% | 1% | 8% | 75.2% (active) | -4% | 32% | 35.3% | 7% | 37% | 48.2%
CCOC(=O)CC(N)CC(=O)OCC | -142% | -157% | 94.8% (active) | -47% | -49% | 39.1% | -56% | -64% | -1.35% | -53% | -53% | -4.7% | -67% | -79% | 75.2% (active) | -110% | -113% | 44.5%
O=C1OC(c2ccc(O)cc2)Sc2ccccc21 (stereo not given) | 6% | 66% | 81.1% (active) | 38% | 83% (active) | 74.2% (active) | -43% | 40% | 49.8% | 3% | 24% | -22.5% | -1% | 29% | 3.9% | 8% | 56% | 40%
CC(=O)OCC1CC2OC2CC1C (stereo not given) | 1% | 2% | 70.1% (active) | 6% | -5% | 50.1% | 15% | 7% | 70.4% (active) | 34% | 9% | 68.1% | 27% | 19% | 75% (active) | -12% | -26% | 63%
C=C1OC(=O)C(=O)N1CC(=O)O | -156% | -170% | -1.35% | -50% | -54% | 5.4% | -61% | -70% | -5.5% | -54% | -69% | 44.9% | -70% | -82% | -6.45% | -139% | -119% | 4.05%
CC1=CC(C2/C(=N/O)C=C(C)CC2(C)C)C(O)C(C)(C)C1 (stereo not given) | 7% | 95% (active) | 99.2% (active) | -18% | 99% (active) | 98.2% (active) | -4% | 96% (active) | 98.8% (active) | -1% | 97% (active) | 97.8% (active) | -23% | 92% (active) | 98.2% (active) | -3% | 98% (active) | 98.7% (active)
Cn1cc(CCC(=O)C2C=CC=CC2=NC(=O)CCCl)c2ccccc21 (stereo not given) | 11% | 7% | -3.6% | 7% | -6% | 12.8% | -1% | -20% | -4% | 14% | 14% | 14.3% | 11% | 7% | 8.95% | -2% | 1% | -17.1%
CCCCCCCCCCCCCCCC1C(N)C(=O)N(C)N1C (stereo not given) | -33% | 96% (active) | 89.7% (active) | -25% | 97% (active) | 91.2% (active) | -19% | 95% (active) | 91.7% (active) | -30% | 94% (active) | 88% (active) | -51% | 95% (active) | 89.5% (active) | -43% | 95% (active) | 90.4% (active)
CC[N+]1(C)CC2CCC(CC2)C1 (stereo not given) | -2% | -5% | -1.6% | -3% | -3% | 35% | -4% | -2% | 7.2% | -4% | -6% | 72% (active) | -3% | 2% | -7.15% | -4% | -3% | 7.35%
CCN(CC)c1ccc(NC(C(=O)c2ccc(Cl)cc2)c2ccc(Cl)cc2)cc1 (stereo not given) | -7% | -10% | 91.3% (active) | -2% | -10% | 91.2% (active) | -6% | -9% | 96.2% (active) | 2% | -11% | 93.3% (active) | -1% | 8% | 86.3% (active) | -2% | -8% | 95.6% (active)
